According to PubChem BioAssay (NCATS):
Records with an inconclusive call do not appear. A call without a number means that no potency is given here. Active and inactive are the calls of the source. Unless noted, calls come from the whole dose curve. Bridge positions count the residues as written; N and C are the ends. Square brackets hold non-standard residues; d marks the D form. Peptide text beside a SMILES is read from it. * marks the point of attachment. X1 = CCC(C)C(N)C1=NC(C(=O)*)CS1; dOrn = NCCC[C@@H](N)C(=O)O

Assays:
[1] = Primary qHTS for inhibitors of SARS-S pseudo-typed particle cell entry (AID 1479145); details: outcome: dose series up to 57.1 µM unless noted; note: nearly all actives have a fitted effect of over 45% in size
[2] = Primary qHTS for Huh7 cytotoxicity: counterscreen for inhibitors of MERS-S pseudotyped particle cell entry (AID 1479147); details: outcome: dose series up to 57.1 µM unless noted
[3] = Primary qHTS for inhibitors of MERS-S pseudo-typed particle cell entry (AID 1479149); details: outcome: dose series up to 57.1 µM unless noted; note: nearly all actives have a fitted effect of over 60% in size
[4] = Cytotoxicity counterscreen for inhibitors of SARS-CoV-2 cell entry (AID 1645845); details: outcome: dose series up to 57.1 µM unless noted; note: nearly all actives have a fitted effect of over 50% in size
In short: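 After a 15 min room-temperature ATPLite 1step step, luminescence reflected ATP remaining in HEK293-ACE2 cells exposed to compound for 1 h plus 48 h at 37 C, with percent activity set by cell and no-cell controls.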

[5] = Primary qHTS for Vero E6 cytotoxicity: counterscreen for inhibitors of SARS-S pseudo-typed particle cell entry (AID 1479150); details: outcome: dose series up to 57.1 µM unless noted
[6] = Primary qHTS to identify inhibitors of SARS-CoV-2 cell entry (AID 1645846); details: SARS-CoV-2 pseudovirus cell entry assay, luminescence; activity change, negative = inhibition: at 57.1 µM (top of the series) unless noted; note: nearly all actives have a fitted effect of over 45% in size
In short: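 Luminescence readout (Bright-Glo luciferase) 48 h after pseudoparticle addition. HEK293-ACE2 cells, 1500/well; compound pre-incubation 1 h; Normalized to spike PP and bald PP.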

[7] = molecular target: Glutathione peroxidase 1 (Homo sapiens) (UniProt P07203); experiment: Primary qHTS Assay for Inhibitors of Recombinant Selenoprotein Glutathione Peroxidase 1 (GPX1) (AID 1845191; active = well fitted curve in the direction sought with a large enough effect; an effect the other way counts as inactive or inconclusive; note: nearly all actives have a fitted effect of over 65% in size)
Sequence of Glutathione peroxidase 1 (Homo sapiens) (P07203 whole entry, looked up): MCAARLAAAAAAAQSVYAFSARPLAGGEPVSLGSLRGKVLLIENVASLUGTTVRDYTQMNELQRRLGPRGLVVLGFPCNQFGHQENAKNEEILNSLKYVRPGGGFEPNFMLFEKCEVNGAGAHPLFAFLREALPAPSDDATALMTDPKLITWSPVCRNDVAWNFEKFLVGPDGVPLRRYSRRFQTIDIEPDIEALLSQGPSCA
In short: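 GPX1 10 nM, GR 100 nM, GSH 1 mM, NADPH 0.5 mM, CHP 0.5 mM (final). 30-min cpd preincubation, RT. Ex340/Em450 read t=0, t=15 min.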

[8] = molecular target: Nuclear receptor subfamily 1 group I member 3 (Homo sapiens) (UniProt Q14994); experiment: Primary qHTS for antagonist of constitutive androstane receptor (CAR) against the NCATS DSHEA and TCM libraries (AID 1794836; active = well fitted curve in the direction sought with a large enough effect; an effect the other way counts as inactive or inconclusive)
Sequence of Nuclear receptor subfamily 1 group I member 3 (Homo sapiens) (Q14994 whole entry, looked up): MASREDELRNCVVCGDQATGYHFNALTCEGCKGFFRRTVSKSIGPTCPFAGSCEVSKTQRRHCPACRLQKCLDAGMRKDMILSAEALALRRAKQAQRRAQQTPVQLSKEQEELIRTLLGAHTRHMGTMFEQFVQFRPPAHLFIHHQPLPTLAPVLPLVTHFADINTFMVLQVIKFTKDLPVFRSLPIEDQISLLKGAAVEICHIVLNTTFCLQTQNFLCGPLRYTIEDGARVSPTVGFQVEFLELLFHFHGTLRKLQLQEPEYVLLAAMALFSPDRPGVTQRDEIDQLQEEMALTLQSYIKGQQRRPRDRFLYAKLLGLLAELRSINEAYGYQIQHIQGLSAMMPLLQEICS
In short: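 HepG2 cells stably carrying hCAR and a CYP2B6 luciferase reporter (2,500 cells/well) attached for 5 h, then received compounds with 48 uM CITCO for 24 h at 37C. ONE-Glo luminescence read antagonism; CellTiter-Fluor (405/540 nm) gave viability.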

[9] = KB-8-5-11 P-gp reporter qHTS against the NCATS DSHEA and TCM libraries (AID 1919977; active = well fitted curve in the direction sought with a large enough effect; an effect the other way counts as inactive or inconclusive)
In short: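 P-gp-overexpressing KB-8-5-11 cells (500/well) were plated in colchicine-free DMEM with 10% FBS, attached ~4 h, then exposed to substance titrations for ~72 h at 37C. Viability was read by CellTiter-Glo luminescence.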

[10] = molecular target: Cytochrome P450 2D6 (Homo sapiens) (UniProt P10635); experiment: Cytochrome P450 family 2 subfamily D member 6 (CYP2D6) small molecule antagonists: luciferase biochemical (cell-free) qHTS assay (AID 1645840; active = well fitted curve in the direction sought with a large enough effect in the repeat runs; an effect the other way counts as inactive or inconclusive; note: potency is the fitted concentration of half-maximal effect; nearly all actives have a fitted effect of over 55% in size)
Sequence of Cytochrome P450 2D6 (Homo sapiens) (P10635 whole entry, looked up): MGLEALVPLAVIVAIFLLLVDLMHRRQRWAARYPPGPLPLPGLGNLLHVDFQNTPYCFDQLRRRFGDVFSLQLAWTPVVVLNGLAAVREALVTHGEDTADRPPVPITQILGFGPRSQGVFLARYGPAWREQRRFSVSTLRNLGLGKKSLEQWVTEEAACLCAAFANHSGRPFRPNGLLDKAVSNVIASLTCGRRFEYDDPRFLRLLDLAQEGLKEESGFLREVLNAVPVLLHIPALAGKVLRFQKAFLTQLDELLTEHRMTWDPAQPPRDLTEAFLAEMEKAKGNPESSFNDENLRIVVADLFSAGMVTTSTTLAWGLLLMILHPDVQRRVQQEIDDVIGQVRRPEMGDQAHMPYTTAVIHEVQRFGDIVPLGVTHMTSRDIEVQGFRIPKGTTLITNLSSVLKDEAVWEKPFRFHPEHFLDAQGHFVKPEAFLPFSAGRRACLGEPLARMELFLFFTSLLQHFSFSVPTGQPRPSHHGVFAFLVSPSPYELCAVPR
In short: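 P450-Glo CYP2D6 system: proluciferin substrate converted by enzyme to luciferin, read by luminescence proportional to activity. Enzyme-substrate mix with compound 10 min at room temperature, then NADPH regeneration 1 h before detection reagent.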

[11] = VSVG counterscreen qHTS to identify inhibitors of SARS-CoV-2 cell entry (AID 1645847); note: potency is the fitted concentration of half-maximal effect; nearly all actives have a fitted effect of over 65% in size
In short: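 HEK293-ACE2 cells (Expi293F stably expressing human ACE2) were pretreated with compound for 1 h at 37 °C, then infected with MLV-based VSV-G pseudotyped particles for 48 h. Luciferase luminescence was normalized to VSV-G PP and bald PP wells.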

**Q.** What does the source list for CS(=O)(=O)c1ccc([C@@H](O)[C@@H](COC(=O)CN)NC(=O)C(Cl)Cl)cc1?
**A.** Potency [1]: inactive; Potency [2]: inactive; Potency [3]: inactive; Potency [4]: inactive

**Q.** For CSCCNc1nc(SCCC(F)(F)F)nc2c1ncn2[C@@H]1O[C@H](COP(=O)(O)OP(=O)(O)C(Cl)(Cl)P(=O)(O)O)[C@@H](O)[C@H]1O, which Potency [1] is on record?
**A.** inactive

**Q.** And the Potency [2]?
**A.** inactive

**Q.** What about the Potency [3] of the same compound?
**A.** inactive

**Q.** What about the Potency [5] of the same compound?
**A.** inactive

**Q.** And the activity change, negative = inhibition [6]?
**A.** -28.8%

**Q.** With CNC(=O)C[C@@H](N)C(=O)N[C@@H](C(=O)N[C@@H]1C(=O)N2[C@@H]1SC(C)(C)[C@@H]2C(=O)O)c1ccc(O)cc1 as the compound, how does the Potency [1] read?
**A.** inactive

**Q.** What about the Potency [2] of the same compound?
**A.** inactive

**Q.** What about the Potency [3] of the same compound?
**A.** inactive

**Q.** What about the Potency [5] of the same compound?
**A.** inactive

**Q.** And the activity change, negative = inhibition [6]?
**A.** -19.8%

**Q.** For C=C/C=C\CC1=C(C)[C@@H](OC(=O)[C@H]2[C@H](C=C(C)C)C2(C)C)CC1=O, which Potency [1] is on record?
**A.** inactive

**Q.** What about the Potency [2] of the same compound?
**A.** inactive

**Q.** And the Potency [3]?
**A.** inactive

**Q.** What about the Potency [5] of the same compound?
**A.** inactive

**Q.** What about the Potency [7] of the same compound?
**A.** inactive

**Q.** Which Potency [1] does the source give for CC(OC(=O)OC1CCCCC1)OC(=O)C1=C(CSc2nnnn2CCN(C)C)CS[C@@H]2[C@H](NC(=O)Cc3csc(N)n3)C(=O)N12 (some centres undefined) here?
**A.** inactive

**Q.** And the Potency [2]?
**A.** inactive

**Q.** And the Potency [3]?
**A.** inactive

**Q.** What about the Potency [5] of the same compound?
**A.** inactive

**Q.** And the activity change, negative = inhibition [6]?
**A.** -37%

**Q.** Which results are given for CN(C)c1ccc(C(=C2C=CC(=[N+](C)C)C=C2)c2c(O)c(S(=O)(=O)[O-])cc3cc(S(=O)(=O)O)ccc23)cc1?
**A.** Potency [1]: inactive; Potency [2]: inactive; Potency [3]: inactive; Potency [5]: inactive; activity change, negative = inhibition [6]: -12.7%

**Q.** What does the source list for CCC(C)C(N)C1=NC(C(=O)N[C@@H](CC(C)C)C(=O)N[C@H](CCC(=O)O)C(=O)N[C@H](C(=O)N[C@H]2CCCCNC(=O)[C@H](CC(N)=O)NC(=O)[C@@H](CC(=O)O)NC(=O)[C@H](Cc3cnc[nH]3)NC(=O)[C@@H](Cc3ccccc3)NC(=O)[C@H]([C@@H](C)CC)NC(=O)[C@@H](CCCN)NC2=O)[C@@H](C)CC)CS1 (some centres undefined) (X1-L[dE]IK[dOrn]I[dF]H[dD]N; lactam 4-C)?
**A.** Potency [1]: inactive; Potency [2]: inactive; Potency [3]: inactive; Potency [5]: inactive; activity change, negative = inhibition [6]: -8.8% [at 27.1 µM]

**Q.** Which results are given for CCCCCC/C=C\CCCCCCCC(=O)O?
**A.** Potency [1]: inactive; Potency [2]: inactive; Potency [3]: inactive; Potency [4]: inactive; Potency [8]: inactive; Potency [9]: inactive

**Q.** Which results are given for CCCCCCCCCC(=O)OCCN1CCN(CC/C=C2/c3ccccc3Sc3ccc(Cl)cc32)CC1?
**A.** Potency [1]: inactive; Potency [2]: inactive; Potency [3]: inactive; Potency [5]: inactive; activity change, negative = inhibition [6]: -15%

**Q.** Which Potency [1] does the source give for O=C(O)CC(O)CC(O)/C=C/c1c(C2CC2)nc2ccccc2c1-c1ccc(F)cc1 (centres undefined) here?
**A.** inactive

**Q.** And the Potency [2]?
**A.** inactive

**Q.** What about the Potency [3] of the same compound?
**A.** inactive

**Q.** And the Potency [4]?
**A.** inactive

**Q.** What about the Potency [6] of the same compound?
**A.** inactive

**Q.** Which Potency [1] does the source give for CCOc1ccc(Cc2cc([C@@H]3O[C@H](CO)[C@@H](O)[C@H](O)[C@H]3O)ccc2Cl)cc1 here?
**A.** inactive

**Q.** What about the Potency [2] of the same compound?
**A.** inactive

**Q.** And the Potency [3]?
**A.** inactive

**Q.** What about the Potency [5] of the same compound?
**A.** inactive

**Q.** And the activity change, negative = inhibition [6]?
**A.** 0.66%

**Q.** For COc1ccc(C[C@H](C)NC[C@@H](O)c2ccc(O)c(NC=O)c2)cc1, which Potency [1] is on record?
**A.** inactive

**Q.** What about the Potency [2] of the same compound?
**A.** inactive

**Q.** And the Potency [3]?
**A.** inactive

**Q.** What about the Potency [5] of the same compound?
**A.** inactive

**Q.** And the activity change, negative = inhibition [6]?
**A.** -27.6%

**Q.** With C[C@]12C=CC(=O)C=C1CC[C@@H]1[C@@H]2[C@@H](O)C[C@@]2(C)[C@H]1CC[C@]2(O)C(=O)COC(=O)c1cccc(S(=O)(=O)O)c1 as the compound, how does the Potency [1] read?
**A.** inactive

**Q.** What about the Potency [2] of the same compound?
**A.** inactive

**Q.** And the Potency [3]?
**A.** inactive

**Q.** And the Potency [5]?
**A.** inactive

**Q.** And the activity change, negative = inhibition [6]?
**A.** -5.05%

**Q.** Which Potency [1] does the source give for CC=CC1C(C(=O)OCc2c(F)c(F)c(COC)c(F)c2F)C1(C)C (centres undefined) here?
**A.** inactive

**Q.** What about the Potency [2] of the same compound?
**A.** inactive

**Q.** And the Potency [3]?
**A.** inactive

**Q.** What about the Potency [10] of the same compound?
**A.** 6.74 µM (active)

**Q.** And the Potency [4]?
**A.** inactive

**Q.** What about the activity change, negative = inhibition [6] of the same compound?
**A.** -7.64%

**Q.** What does the source list for CN(CC(=O)N1CCOCC1)Cc1c(Cl)cccc1NC(=O)c1ccccc1?
**A.** Potency [1]: inactive; Potency [2]: inactive; Potency [3]: inactive; Potency [5]: inactive; activity change, negative = inhibition [6]: -38.4%

**Q.** For CCOc1ccc(Cc2cc([C@@]34OC[C@@](CO)(O3)[C@@H](O)[C@H](O)[C@H]4O)ccc2Cl)cc1, which Potency [1] is on record?
**A.** inactive

**Q.** And the Potency [2]?
**A.** inactive

**Q.** And the Potency [3]?
**A.** inactive

**Q.** What about the Potency [5] of the same compound?
**A.** inactive

**Q.** What about the activity change, negative = inhibition [6] of the same compound?
**A.** -29.2%

**Q.** Which Potency [1] does the source give for CC(C)OC(=O)CCC/C=C\C[C@@H]1[C@@H](/C=C/[C@@H](O)COc2cccc(C(F)(F)F)c2)[C@H](O)C[C@@H]1O here?
**A.** inactive

**Q.** And the Potency [2]?
**A.** inactive

**Q.** What about the Potency [5] of the same compound?
**A.** inactive

**Q.** And the Potency [11]?
**A.** 10.8 µM (active)

**Q.** With CCN(CC)CCOC(=O)c1ccc(N)cc1Cl as the compound, how does the Potency [1] read?
**A.** inactive

**Q.** What about the Potency [2] of the same compound?
**A.** inactive

**Q.** What about the Potency [5] of the same compound?
**A.** inactive

**Q.** And the Potency [4]?
**A.** inactive
